Test results taken from PubChem BioAssay (Tox21).
Values joined by “and” are separate entries in the source; they are usually repeats but may differ in a detail not shown here. Equal values may be shown once. Inconclusive results are not listed. A call without a number means that no potency is given here. The source holds several records for some structures; these can differ, active in one and inactive in another. Active and inactive are the calls of the source. Unless noted, the call rests on the fitted dose curve; in most records, active means well fitted curve in the direction sought with a large enough effect in the repeat runs; inconclusive means weak or mixed curves; inactive means no such curve, though single readings can be large; an effect the other way counts as inactive or inconclusive.

How the values were obtained:
[1] = qHTS assay for small molecule agonists of the p53 signaling pathway (AID 651631; calls by dose curve; further: nearly all actives have a fitted effect of over 15% in size)
How it was run: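 Read-out is beta-lactamase FRET fluorescence measured 2 h after substrate addition at room temperature, in HCT-116 cells with a p53 response element-driven reporter exposed to compounds for 16 h at 37 °C.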

[2] = qHTS assay for small molecules that induce genotoxicity in human embryonic kidney cells expressing luciferase-tagged ATAD5 (AID 651632); further: nearly all actives have a fitted effect of over 15% in size
How it was run: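 HEK293T cells carrying a luciferase reporter tagged to ATAD5 were exposed to compound or DMSO vehicle for 16 hr at 37C, 5% CO2. Amplite was added, and after 30 min at room temperature luciferase activity was read as a marker of ATAD5 induction.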

[3] = qHTS assay for small molecule agonists of the p53 signaling pathway - cell viability (AID 651633; calls by dose curve;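 further: p53RE-bla HCT reporter cells with a stable beta-lactamase p53 reporter; nearly all actives have a fitted effect of over 30% in size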)
How it was run: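 p53RE-bla cells were treated with compound for 16 hours at 37 C. Cytotoxicity was then measured as CellTiter-Glo luminescence after 30 min at room temperature.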

[4] = qHTS assay for small molecules that induce genotoxicity in human embryonic kidney cells expressing luciferase-tagged ATAD5 - cell viability (AID 651634; calls by dose curve; further: nearly all actives have a fitted effect of over 25% in size; further: potency means the concentration at half of the fitted maximal effect)
How it was run: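 HEK293T cells expressing luciferase-tagged ATAD5 were exposed to compound or DMSO for 15.5 hr at 37C, 5% CO2. Viability was then read as live-cell protease activity by CellTiter-Fluor fluorescence after 30 min at 37C.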

[5] = qHTS assay for small molecule disruptors of the mitochondrial membrane potential - cell viability (AID 720634; calls by dose curve;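 further: human HepG2 liver cancer cells; nearly all actives have a fitted effect of over 20% in size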)
How it was run: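 HepG2 cells seeded overnight at 37 C, then exposed to compound or DMSO for 1 hr at 37 C, 5% CO2. m-MPI dye added, then CellTiter-Glo for 30 min at room temperature; viability read as ATP luminescence.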

[6] = qHTS assay for small molecule disruptors of the mitochondrial membrane potential (AID 720635); further: potency means the concentration at half of the fitted maximal effect
How it was run: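 HepG2 cells exposed to compound 1 hr at 37C, then Mito-MPS dye 30 min. Ratio read of aggregate (540/590 nm) versus monomer (490/535 nm) fluorescence.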

[7] = qHTS assay to test for compound auto fluorescence at 590 nm (red) in HepG2 cells (AID 720674)
How it was run: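 Fluorescence at 590 nm emission following 540 nm excitation was recorded from HepG2 wells one hour after compound transfer, with DMSO-only wells as vehicle and Rose Bengal sodium equivalency as the scale.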

[8] = qHTS assay to test for compound auto fluorescence at 535 nm (green) in HepG2 cells (AID 720675)
[9] = qHTS assay to test for compound auto fluorescence at 460 nm (blue) in HEK293 cells (AID 720678)
How it was run: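 HEK293, 2,000 cells/well, 10% dialyzed FBS; attach 4-5 hr 37C; pin compound or DMSO; o/n 37C/5% CO2; fluorescence 405/460 nm; triamterene-equivalent units.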

[10] = qHTS assay to test for compound auto fluorescence at 590 nm (red) in HEK293 cells (AID 720679)
How it was run: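 Intensity at 540nm excitation and 590nm emission is reported as Rose Bengal sodium-equivalent autofluorescence. Measurements followed overnight exposure (37C, 5% CO2) of HEK293 cells, 2,000 per well, to 23 nL compound.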

[11] = qHTS assay to test for compound auto fluorescence at 535 nm (green) in HEK293 cells (AID 720680)
[12] = qHTS assay to test for compound auto fluorescence at 460 nm (blue) in HEK293 cell free culture (AID 720681)
How it was run: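 Compounds were added to cell-free DMEM with 10% FBS and fluorescence read directly. The blue channel used 405 nm excitation and 460 nm emission, with triamterene as the reference fluorophore.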

[13] = qHTS assay to test for compound auto fluorescence at 535 nm (green) in HEK293 cell free culture (AID 720682)
How it was run: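 Fluorescein serves as the green reference fluorophore; each compound's intrinsic emission at 535 nm (excitation 485 nm) is reported as an equivalent amount of that dye, measured in serum-containing DMEM without cells.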

[14] = qHTS assay to test for compound auto fluorescence at 590 nm (red) in HEK293 cell free culture (AID 720683)
How it was run: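 Cell-free wells of DMEM with 10% FBS received compound, and intrinsic fluorescence was read at excitation/emission 540/590 nm. Values expressed as equivalence to Rose Bengal sodium.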

[15] = qHTS assay to test for compound auto fluorescence at 590 nm (red) in HepG2 cell free culture (AID 720684)
How it was run: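 Compound was pinned into wells holding MEM with 10% FBS and no cells, and red fluorescence was read at Ex/Em 540/590 nm. Signal is expressed as auto fluorescence equivalency relative to Rose Bengal sodium.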

[16] = qHTS assay to test for compound auto fluorescence at 460 nm (blue) in HepG2 cell free culture (AID 720685)
How it was run: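 Compound (23 nL) or DMSO pinned into cell-free MEM with 10% FBS; blue fluorescence read at 405/460 nm excitation/emission, expressed as auto-fluorescence equivalency to triamterene.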

[17] = qHTS assay to test for compound auto fluorescence at 535 nm (green) in HepG2 cell free culture (AID 720686)
[18] = qHTS assay to test for compound auto fluorescence at 460 nm (blue) in HepG2 cells (AID 720687)
How it was run: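 HepG2 cells in MEM with 10% FBS, attached overnight at 37 C, were exposed to compound or DMSO for 1 hr at 37 C, 5% CO2. Blue fluorescence was read at 405/460 nm, with triamterene as reference fluorophore.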

[19] = molecular target: Glucocorticoid receptor (Homo sapiens) (UniProt P04150); test: qHTS assay to identify small molecule agonists of the glucocorticoid receptor (GR) signaling pathway (AID 720691; active means well fitted activation curve with a large enough effect in the signal ratio in the repeat runs, not every such curve was filed as active; the % refers to the signal ratio); details: GR-bla HeLa, beta-lactamase reporter ratio, 18 h; activation: at 62.4 µM (top of the series)
How it was run: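 GR-bla HeLa cells (beta-lactamase reporter under glucocorticoid response element) were plated 4 h at 37 C/5% CO2, given compounds in DMSO, and incubated 18 h at 37 C. LiveBLAzer B/G FRET substrate was added for 2 h at room temperature, then fluorescence intensity read.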

[20] = molecular target: Glucocorticoid receptor (Homo sapiens) (UniProt P04150); test: qHTS assay to identify small molecule antagonists of the glucocorticoid receptor (GR) signaling pathway (AID 720692; active means well fitted inhibition curve with a large enough effect in the signal ratio in the repeat runs, not every such curve was filed as active; the % refers to the signal ratio)
How it was run: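 GR-bla HeLa cells (beta-lactamase reporter under glucocorticoid response element) were pre-plated 4 h at 37 C, treated with compounds plus 5 nM dexamethasone (final) for 18 h, then read by LiveBLAzer B/G FRET fluorescence after 2 h.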

Glucocorticoid receptor (Homo sapiens), sequence (P04150 whole entry, looked up): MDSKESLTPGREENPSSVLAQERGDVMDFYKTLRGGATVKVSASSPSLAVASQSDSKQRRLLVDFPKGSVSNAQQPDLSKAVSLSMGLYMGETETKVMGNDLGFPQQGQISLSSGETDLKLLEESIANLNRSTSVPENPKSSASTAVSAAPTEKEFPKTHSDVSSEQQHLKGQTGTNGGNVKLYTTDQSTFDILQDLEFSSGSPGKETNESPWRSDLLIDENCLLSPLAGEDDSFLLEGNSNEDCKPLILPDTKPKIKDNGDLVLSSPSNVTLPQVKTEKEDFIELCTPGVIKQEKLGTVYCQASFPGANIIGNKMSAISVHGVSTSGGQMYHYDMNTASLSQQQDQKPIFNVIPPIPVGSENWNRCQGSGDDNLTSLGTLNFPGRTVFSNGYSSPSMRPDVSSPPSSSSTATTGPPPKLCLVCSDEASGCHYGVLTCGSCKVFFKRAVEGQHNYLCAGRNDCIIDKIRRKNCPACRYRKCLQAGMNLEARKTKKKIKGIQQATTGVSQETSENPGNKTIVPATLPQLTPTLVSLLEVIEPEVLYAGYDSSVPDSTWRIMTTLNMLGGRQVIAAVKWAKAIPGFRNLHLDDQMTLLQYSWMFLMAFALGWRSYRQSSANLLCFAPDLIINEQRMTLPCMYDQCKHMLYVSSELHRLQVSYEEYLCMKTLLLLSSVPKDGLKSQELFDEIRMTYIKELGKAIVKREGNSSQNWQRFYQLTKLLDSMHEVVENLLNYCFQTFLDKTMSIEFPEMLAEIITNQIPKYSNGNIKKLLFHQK

SMILES	Potency [1]	outcome [2]	Potency [3]	Potency [4]	Potency [5]	Potency [6]	outcome [7]	outcome [8]	outcome [9]	outcome [10]	outcome [11]	outcome [12]	outcome [13]	outcome [14]	outcome [15]	outcome [16]	outcome [17]	outcome [18]	Potency [19]	Potency [20]
CC(C)CC(=O)CC(C)C	inactive	inactive	inactive	inactive	inactive	inactive	inactive	inactive	inactive	inactive	inactive	inactive	inactive	inactive	inactive	inactive	inactive	inactive	–	–
O=S1(=O)CC=CC1	inactive	inactive	inactive	inactive	inactive	inactive	inactive	inactive	inactive	inactive	inactive	inactive	inactive	inactive	inactive	inactive	inactive	inactive	inactive	inactive
O=c1[nH]c(=O)n([C@H]2C[C@H](O)[C@@H](CO)O2)cc1Br	inactive	inactive	inactive	inactive	inactive	inactive	inactive	inactive	inactive	–	inactive	inactive	inactive	inactive	inactive	inactive	inactive	inactive	–	–
O=C(O)c1cc(=O)c2c(OCC(O)COc3cccc4oc(C(=O)O)cc(=O)c34)cccc2o1	inactive	inactive	inactive	inactive	inactive	inactive	inactive	inactive	–	inactive	inactive	inactive	inactive	inactive	inactive	inactive	inactive	inactive	–	–
O=C(O)CC(C(=O)O)C(CC(=O)O)C(=O)O (centres undefined)	inactive	inactive	inactive	inactive	inactive	inactive	inactive	inactive	inactive	inactive	inactive	inactive	inactive	inactive	inactive	inactive	inactive	inactive	inactive	inactive
C[C@H]1C[C@H]2[C@@H]3CCC4=CC(=O)C=C[C@]4(C)[C@@]3(F)[C@@H](O)C[C@]2(C)[C@@]1(O)C(=O)CO	inactive	inactive	inactive	inactive	inactive	inactive	inactive	inactive	–	inactive	inactive	inactive	inactive	inactive	inactive	inactive	inactive	inactive	–	–
CCC(O)OCCCOC (centres undefined)	inactive	inactive	inactive	inactive	inactive	inactive	inactive	inactive	inactive	–	inactive	inactive	inactive	inactive	inactive	inactive	inactive	inactive	inactive	inactive
Cc1cccc(O)c1	inactive	inactive	inactive	inactive	inactive	inactive	inactive	inactive	inactive	inactive	inactive	inactive	inactive	inactive	inactive	inactive	inactive	inactive	inactive	inactive
CCCCCCCCCC	inactive	inactive	inactive	inactive	inactive	inactive	inactive	inactive	inactive	inactive	inactive	inactive	inactive	inactive	inactive	inactive	inactive	inactive	–	–
CCCCOC(=O)COc1ccc(Cl)cc1Cl	inactive	inactive	inactive	inactive	inactive	inactive	inactive	inactive	inactive	inactive	inactive	inactive	inactive	inactive	inactive	inactive	inactive	inactive	–	–
O=C(OCCOCCOC(=O)c1ccccc1)c1ccccc1	inactive	inactive	inactive	inactive	inactive	inactive	inactive	inactive	inactive	–	inactive	inactive	inactive	inactive	inactive	inactive	inactive	inactive	inactive	inactive
O=C1CCC(N2C(=O)c3ccccc3C2=O)C(=O)N1 (centres undefined)	inactive	inactive	inactive	inactive	inactive	inactive	inactive	inactive	inactive	inactive	inactive	inactive	inactive	inactive	inactive	inactive	inactive	inactive	inactive	inactive
COc1ccc(Nc2ccccc2)c(C)c1	inactive	inactive	inactive	inactive	inactive	inactive and 48.6 µM (active)	inactive	inactive	inactive	inactive	inactive	inactive	inactive	inactive	inactive	inactive	inactive	inactive	inactive	inactive
O=C=NCCCCCCN=C=O	inactive	inactive	inactive	inactive	inactive	inactive	inactive	inactive	inactive	inactive	inactive	inactive	inactive	inactive	inactive	inactive	inactive	inactive	–	–
CCCCCCCCCCCCCCO	inactive	inactive	inactive	inactive	inactive	61.1 µM (active)	inactive	inactive	inactive	–	inactive	inactive	inactive	inactive	inactive	inactive	inactive	inactive	–	–
CCCCCCCC(=O)OC	inactive	inactive	inactive	inactive	inactive	inactive	inactive	inactive	inactive	inactive	inactive	inactive	inactive	inactive	inactive	inactive	inactive	inactive	–	–

SMILES	Potency [1]	outcome [2]	Potency [3]	Potency [4]	Potency [5]	Potency [6]	outcome [7]	outcome [8]	outcome [9]	outcome [10]	outcome [11]	outcome [12]	outcome [13]	outcome [14]	outcome [15]	outcome [16]	outcome [17]	outcome [18]	Potency [19]	Potency [20]
O=C(CC(C(=O)OC1CCCCC1)S(=O)(=O)O)OC1CCCCC1 (centres undefined)	inactive	inactive	inactive	inactive	inactive	inactive	inactive	inactive	inactive	inactive	inactive	inactive	inactive	inactive	inactive	inactive	inactive	inactive	inactive	inactive
OCCOCCOCCO	inactive	inactive	inactive	inactive	inactive	inactive	inactive	inactive	inactive	inactive	inactive	inactive	inactive	inactive	inactive	inactive	inactive	inactive	inactive	inactive
CC1CCC2CC1C2(C)C (centres undefined)	inactive	inactive	inactive	inactive	inactive	inactive	inactive	inactive	inactive	inactive	inactive	inactive	inactive	inactive	inactive	inactive	inactive	inactive	inactive	inactive
CC(=O)CC(=O)Nc1ccccc1C	inactive	inactive	inactive	inactive	inactive	inactive	inactive	inactive	inactive	–	inactive	inactive	inactive	inactive	inactive	inactive	inactive	inactive	inactive	inactive
Nc1cc([N+](=O)[O-])ccc1O	inactive	inactive	inactive	24.3 µM (active)	inactive	27.3 µM (active)	inactive	inactive	inactive	inactive	inactive	inactive	inactive	inactive	inactive	inactive	inactive	inactive	inactive	inactive
CCCCCCCCCCCCS	inactive	inactive	inactive	inactive	inactive	inactive	inactive	inactive	inactive	–	inactive	inactive	inactive	inactive	inactive	inactive	inactive	inactive	–	–
ON=C1CCCCC1	inactive	inactive	inactive	inactive	inactive	inactive	inactive	inactive	inactive	inactive	inactive	inactive	inactive	inactive	inactive	inactive	inactive	inactive	inactive	inactive
O=C(O)c1ccc(C(=O)O)cc1	inactive	inactive	inactive	inactive	inactive	inactive	inactive	inactive	inactive	inactive	inactive	inactive	inactive	inactive	inactive	inactive	inactive	inactive	inactive	inactive
O=S(=O)(O)c1ccc2ccccc2c1	inactive	inactive	inactive	inactive	inactive	inactive	inactive	inactive	–	inactive	inactive	inactive	inactive	inactive	inactive	inactive	inactive	inactive	–	–
CCCCCC(N)=O	inactive	inactive	inactive	inactive	inactive	inactive	inactive	inactive	inactive	inactive	inactive	inactive	inactive	inactive	inactive	inactive	inactive	inactive	–	–
CCC(O)OC(O)CC (centres undefined)	inactive	inactive	inactive	inactive	inactive	inactive	inactive	inactive	inactive	inactive	inactive	inactive	inactive	inactive	inactive	inactive	inactive	inactive	inactive	inactive
CN(C)CCCN	inactive	inactive	inactive	inactive	inactive	inactive	inactive	inactive	inactive	–	inactive	inactive	inactive	inactive	inactive	inactive	inactive	inactive	inactive	inactive
c1ccc(OCCOc2ccccc2)cc1	inactive	inactive	inactive	inactive	inactive	24.3 µM (active)	inactive	inactive	inactive	–	inactive	inactive	inactive	inactive	inactive	inactive	inactive	inactive	inactive	inactive
CC(C)(N)CO	inactive	inactive	inactive	inactive	inactive	inactive	inactive	inactive	inactive	–	inactive	inactive	inactive	inactive	inactive	inactive	inactive	inactive	inactive	inactive
CC(O)COCC(C)O (centres undefined)	inactive	inactive	inactive	inactive	inactive	inactive	inactive	inactive	inactive	inactive	inactive	inactive	inactive	inactive	inactive	inactive	inactive	inactive	inactive	inactive
